Values joined by “and” are separate entries in the source; they are usually repeats but may differ in a detail not shown here. Equal values may be shown once.
target: Cytochrome P450 3A4 (Homo sapiens) (UniProt P08684); experiment: qHTS Assay for Activators of Cytochrome P450 3A4 (AID 885); conditions: recombinant CYP3A4, Luciferin-PPXE luminescence, 60 min; series mostly up to 57.1 µM; activity change, positive = activation: at the top concentration; further: nearly all actives have a fitted effect of over 65% in size
Sequence (P08684 whole entry, looked up): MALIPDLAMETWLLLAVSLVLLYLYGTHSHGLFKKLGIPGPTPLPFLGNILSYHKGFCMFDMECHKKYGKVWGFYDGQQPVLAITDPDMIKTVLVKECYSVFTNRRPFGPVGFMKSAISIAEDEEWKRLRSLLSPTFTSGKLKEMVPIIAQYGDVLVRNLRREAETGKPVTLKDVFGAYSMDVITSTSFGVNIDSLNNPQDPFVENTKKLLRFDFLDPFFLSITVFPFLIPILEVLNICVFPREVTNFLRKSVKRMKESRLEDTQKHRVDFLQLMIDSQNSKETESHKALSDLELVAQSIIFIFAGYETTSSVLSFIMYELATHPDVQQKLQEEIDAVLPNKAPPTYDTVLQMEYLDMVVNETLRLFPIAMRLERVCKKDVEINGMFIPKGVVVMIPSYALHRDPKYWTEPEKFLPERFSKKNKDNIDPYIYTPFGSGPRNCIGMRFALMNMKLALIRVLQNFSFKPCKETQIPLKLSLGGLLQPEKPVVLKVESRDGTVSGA
Summary of the method: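 Using 20nM recombinant human CYP3A4 in potassium phosphate (200mM), substrate Luciferin-PPXE at 25uM, luminescent luciferin detection followed a 60-min RT NADPH reaction; data scaled to 57 uM ketoconazole.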

Activity change, positive = activation, inactive:
CCC1=C2CC[C@H]3C(=O)N(c4ccccc4)C(=O)[C@H]3[C@H]2[C@@]2(C)C(=NCc3ccccc3)OC(=O)N2C1=O -88.1%
COC(=O)[C@@H]1C[C@@]2(O)[C@@H](O)[C@@H](O)[C@@H](O)C[C@H]2N1Cc1ccc(C(C)(C)C)cc1 -60.5%
CCC1=C(OC(=O)N(CC)CC)N2C(=O)OC(=NCC3CC3)[C@]2(C)[C@H]2C1=CC[C@H]1C(=O)N(c3ccccc3)C(=O)[C@H]12 -90.3%
O=C1C=C(NCCO)C(=O)c2cnccc21 -94%
CC(Cc1ccccc1)C(=O)NCCc1c[nH]c2ccccc12 (stereo not given) -102%
CCC1=C2CC[C@H]3C(=O)N(CC(=O)OC)C(=O)[C@H]3[C@H]2[C@@]2(C)C(=NCCc3c[nH]c4ccccc34)OC(=O)N2C1=O -103%
COC(=O)c1ccc(C23CC4(C2)[C@H](CN(Cc2cccnc2)[C@@H]4c2ccccc2)C3c2ccccc2)cc1 (stereo not given in full) -113%
COC(=O)[C@@H]1C[C@@H]2CC[C@@H](O)C[C@@H]2N1Cc1ccc(Cl)cc1 -61.5%
CCC1=C2CC[C@H]3C(=O)N(CC)C(=O)[C@H]3[C@H]2[C@@]2(Cc3ccccc3)C(=O)N(Cc3ccccc3)C(=O)N2C1=O -107%
COC(=O)[C@@H]1C[C@@H]2CC[C@@H](O)C[C@@H]2N1Cc1ccc(-c2ccccc2)cc1 -76.7%
c1ccc(C2[C@H]3CN(Cc4cccnc4)[C@H](c4ccccc4)C34CC2(c2ccccc2)C4)cc1 (stereo not given in full) -63.5%
FC(F)(F)c1ccc(C2[C@H]3CN(CC4CCCCC4)[C@H](c4ccccc4)C34CC2(c2cccnc2)C4)cc1 (stereo not given in full) -88.6%
CCC1=C2CC[C@H]3C(=O)N(c4ccccc4)C(=O)[C@H]3[C@H]2[C@@]2(Cc3ccccc3)C(=NCc3ccccc3)OC(=O)N2C1=O -86.6%
CCC1=C(OC(=O)N(CC)CC)N2C(=O)OC(=NCCc3c[nH]c4ccccc34)[C@]2(Cc2ccccc2)[C@H]2C1=CC[C@H]1C(=O)N(C)C(=O)[C@H]12 -96.2%
COC(=O)[C@@H]1C[C@@H]2CC[C@@H](O)C[C@@H]2N1CC1CCCCC1 -85%
CN1C[C@@H]2C(c3ccc(C(F)(F)F)cc3)C3(c4cccnc4)CC2(C3)[C@H]1c1ccccc1 (stereo not given in full) -75.2%
CCC1=C(OC(=O)N(CC)CC)N2C(=O)OC(=NCC(=O)OC)[C@]2(Cc2ccccc2)[C@H]2C1=CC[C@H]1C(=O)N(c3ccccc3)C(=O)[C@H]12 -80.7%
COc1cccc([C@H]2Oc3ccc(OC)cc3/C(=N\OC[C@@H](O)[C@@H]3O[C@@H]4OC(C)(C)O[C@@H]4[C@H]3O)[C@@H]2O)c1 -69.8% [at 11.4 µM]
COC(=O)c1ccc(C23CC4(C2)[C@H](CN(Cc2cccnc2)[C@@H]4c2ccccc2)C3c2ccc(C(F)(F)F)cc2)cc1 (stereo not given in full) -79.7%
O=C(N/N=C1/C[C@@H](O)[C@@H](O)[C@@H]2[C@@H]3C(=O)N(Cc4ccc5c(c4)OCO5)C(=O)[C@H]3CC[C@@H]12)OCc1ccccc1 -74.6% [at 11.4 µM]
O=C(O)c1sccc1S(=O)(=O)Nc1ccccc1N1CCCCC1 -67.4%
CCC1=C(OC(=O)N(CC)CC)N2C(=O)OC(=NCCc3c[nH]c4ccccc34)[C@]2(Cc2ccccc2)[C@H]2C1=CC[C@H]1C(=O)N(CC(=O)OC)C(=O)[C@H]12 -103%
CCC1=C(OC(=O)N(CC)CC)N2C(=O)OC(=NCCOC)[C@]2(Cc2ccccc2)[C@H]2C1=CC[C@H]1C(=O)NC(=O)[C@H]12 -86.7%
CCC1=C(OC(=O)N(CC)CC)N2C(=O)OC(=NCc3ccccc3)[C@]2(C)[C@H]2C1=CC[C@H]1C(=O)N(c3ccccc3)C(=O)[C@H]12 -91.9%
C=CC[C@@H]1C=C[C@@H](O/N=C\[C@@H](OC)[C@H](C)/C=C\CC(=O)OC)[C@@H](CO)O1 -64.1% [at 11.4 µM]
COC(=O)[C@@H]1C[C@@H]2CC[C@@H](O)C[C@@H]2N1Cc1ccc(OC)cc1 -67.5%
C/C(CCN1CCCc2nc(C)c(C)cc21)=N\O[C@@H](C)CN1CCCCc2nc(C)c(C)cc21 -69.7% [at 11.4 µM]
CCCNC(=O)OC[C@@H]1O[C@H](CCO/N=C(\C)CCN2CCc3nc(CC)c(CC)cc3C2)C=C[C@@H]1Oc1ccc(OC)cc1 -86.1% [at 11.4 µM]
CCC1=C2CC[C@H]3C(=O)N(C)C(=O)[C@H]3[C@H]2[C@@]2(Cc3ccccc3)C(=NCCc3c[nH]c4ccccc34)OC(=O)N2C1=O -95.4%
Cc1ccc(S(=O)(=O)N[C@H]2COC(=O)C/C=C\[C@H](C)[C@@H](NS(=O)(=O)c3ccc(C)cc3)COC(=O)C/C=C\[C@@H]2C)cc1 -90.7% [at 11.4 µM]
FC(F)(F)c1ccc(CN2C[C@@H]3C(c4ccc(Cl)nc4)C4(c5cccnc5)CC3(C4)[C@H]2c2ccccc2)cc1 (stereo not given in full) -63.5%
C/C(CCN1CCCc2nc(C)c(C)cc21)=N\OC[C@@H](O)COCc1ccco1 -77.3% [at 11.4 µM]
CC(C)(C)N1C(=O)[C@H]2[C@H]3[C@H](O)[C@H](O)C/C(=N/OC[C@@H](O)COCc4ccco4)[C@@H]3CC[C@@H]2C1=O -87.2% [at 11.4 µM]
COC(=O)C/C=C\[C@@H](C)[C@@H](/C=N\OCC[C@H]1C=C[C@H](OC(C)=O)[C@@H](COC(C)=O)O1)NS(=O)(=O)c1ccc(C)cc1 -95.4% [at 11.4 µM]
CCC1=C(OC(=O)N(CC)CC)N2C(=O)OC(=NCC(=O)OC)[C@]2(Cc2ccccc2)[C@H]2C1=CC[C@H]1C(=O)N(CC(=O)OC)C(=O)[C@H]12 -68.7%
Clc1ccc(C2[C@H]3CN(Cc4cccnc4)[C@H](c4ccccc4)C34CC2(c2ccccc2)C4)cn1 (stereo not given in full) -99.7%
CCC1=C(OC(=O)N(CC)CC)N2C(=O)OC(=NCC3CC3)[C@]2(C)[C@H]2C1=CC[C@H]1C(=O)N(CC)C(=O)[C@H]12 -76.2%
Cc1ccc(S(=O)(=O)N[C@H]2COC(=O)C/C=C\[C@@H](C)[C@H](NS(=O)(=O)c3ccc(C)cc3)COC(=O)C/C=C\[C@H]2C)cc1 -62.5% [at 11.4 µM]
COCCN=C1OC(=O)N2C(=O)C3=C4C(C[C@H]5C(=O)N(CC(=O)OC)C(=O)[C@H]5[C@H]4[C@@]12Cc1ccccc1)[C@H]1C(=O)N(CC(=O)OC)C(=O)[C@H]1[C@H]3C (stereo not given in full) -72.6%
C/C(CCN1CCCc2nc(C)c(C)cc21)=N\O[C@@H](C)c1cn([C@H](CO)Cc2ccccc2)nn1 -60.4% [at 11.4 µM] and -67% [at 11.4 µM]

Reference: PubChem BioAssay (NCATS)
